G9a inh – qHTS Assay for Inhibitors of Histone Lysine Methyltransferase G9a; Histone-lysine N-methyltransferase EHMT2 (Homo sapiens), Q96KQ7; G9a H3K9 monomethylation, AlphaScreen, 2 h; Potency, µM (doses to about 102 µM), for the others: at the top dose activity, negative = inhibition, hits mostly inhibitors; 350,000 compounds, 8.8% hits; AID 504332, 2011; also: % is scaled to controls: 0 for no effect and ±100 for the full control effect; nearly all actives have a fitted effect of over 75% in size
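Chemiluminescent proximity detection of H3K9 monomethylation, read after 10 min bead incubation in the dark. Reaction: 20 nM G9a, 500 nM biotin-H3K9 peptide, 20 uM SAM cofactor, 2 h, room temperature, following 15 min enzyme-compound preincubation.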
GRP78 ERSR act – qHTS for Inducers of the Endoplasmic Reticulum Stress Response (ERSR) in Human Glioma: qHTS. AID 602332, 2012. Potency, µM, without a hit: top-dose activation, most hits filed as activators. U87-MG GRP78 promoter luciferase reporter, 16 h. 420,000 compounds, 0.02% hits; also: series mostly up to about 76 µM; % of control where 0% means no effect; nearly all actives have a fitted effect of over 35% in size
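Stably transfected U87-MG human glioma cells carrying a GRP78-based luminescent sensor were seeded at 1000 cells/well, pin-dosed with compounds and incubated 16 h. Luciferase reagent was then added, and end-point luminescence was read after 10 min at room temperature.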
VDR inhibitor – Inhibitors of the vitamin D receptor (VDR): qHTS | 400,000 compounds, 0.93% hits | Potency, µM, for inactives: max response, negative = inhibition, most hits filed as inhibitors | VDR-SRC2-3 peptide fluorescence polarization, 2 h | Vitamin D3 receptor (Homo sapiens), P11473 | AID 504847, 2011; also: % is scaled to controls: 0 for no effect and ±100 for the full control effect
Target sequence (P11473 whole entry, looked up): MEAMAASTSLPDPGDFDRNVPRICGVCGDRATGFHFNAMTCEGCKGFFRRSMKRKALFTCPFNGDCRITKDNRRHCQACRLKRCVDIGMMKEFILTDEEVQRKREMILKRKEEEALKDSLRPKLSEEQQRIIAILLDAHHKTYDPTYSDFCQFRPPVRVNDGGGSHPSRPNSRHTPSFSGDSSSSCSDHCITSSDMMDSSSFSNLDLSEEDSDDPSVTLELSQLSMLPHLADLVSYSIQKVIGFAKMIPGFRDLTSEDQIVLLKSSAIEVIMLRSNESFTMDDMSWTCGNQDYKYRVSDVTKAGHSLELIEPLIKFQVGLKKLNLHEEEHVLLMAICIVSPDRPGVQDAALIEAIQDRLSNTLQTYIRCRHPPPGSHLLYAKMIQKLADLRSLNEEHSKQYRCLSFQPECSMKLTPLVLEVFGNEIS
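Two reagent solutions held at 4 deg C in the dark were dispensed, compounds pinned at 23 nl, and the mixture incubated 2 h at room temperature. Read-out: fluorescence polarization of VDR–SRC2-3 peptide binding.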
Sfp PPTase inh – qHTS Assay for Inhibitors of Bacillus subtilis Sfp phosphopantetheinyl transferase (PPTase); 310,000 compounds, 3.5% hits; AID 1490, 2009; Potency, µM, for inactives: largest response in the series, negative = inhibition, actives largely listed as inhibitors; Biochemical Sfp PPTase activity, qHTS;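 also: the enzyme is Sfp with the accession as filed and its product quenches rhodamine fluorescence; 0% = enzyme reaction without inhibitor and -100% = no enzyme wells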
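Sfp 15 nM + cpd, 15 min RT; start w/ rhodamine-CoA 5 uM, BHQ-2-YbbR 12.5 uM (final); 50 mM Hepes pH 7.6, 10 mM MgCl2, 0.01% NP-40, 0.01% BSA; read 525/598 nm at 0 and 30 min.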
ALOX12 inh – Primary qHTS assay for inhibitors of human arachidonate 12S-lipoxygenase (ALOX12): Round 2. Polyunsaturated fatty acid lipoxygenase ALOX12 (Homo sapiens), P18054. purified 12hLO, xylenol orange hydroperoxide absorbance. Potency, µM (series often up to 108 µM), for the others: at the top dose activity change, negative = inhibition, hits mostly inhibitors. 580,000 compounds, 1.1% hits; also: % is scaled to controls: 0 for no effect and ±100 for the full control effect
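Purified human 12hLO at 150 nM in 25 mM Hepes, 0.01% Triton X-100, pH 7.0, preincubated 15 min at room temperature with compound. Reaction started with 40 uM arachidonic acid, 30 min at room temperature. Hydroperoxide measured by Fe-xylenol orange, 573/405 nm absorbance ratio.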
Starred values were filed as active, the others as inactive; ? = inconclusive; nt = no result shown; [ ] = remark or other dose. Only a selection was taken, and hits are over-represented in it overall. Calls follow the shape of the dose curve; as a rule, active = well fitted curve in the direction sought with a large enough effect; inconclusive = small, poorly fitted or top-dose-only effect, or another doubt; inactive = no such curve, though single readings can be large; an effect the other way counts as inactive or inconclusive. Potency is read from the fitted curve at half-maximal effect.

SMILES	G9a inh	GRP78 ERSR act	VDR inhibitor	Sfp PPTase inh	ALOX12 inh
NC(=O)c1cnn2c(C(F)(F)F)cc(-c3ccccc3)nc12	13%[59 µM]	0%	2%	10%	-27%
CC(C)c1ccc(NC(=O)C2CCN(c3cc(C(F)(F)F)ncn3)CC2)cc1	nt	nt	nt	nt	16%
O=C(c1ccco1)N1CCN(Cc2cccnc2)CC1	3.5µM*	-7%	1%	?	?
O=C(N/N=C\c1c(O)ccc2ccccc12)c1ccc(O)cc1	nt	-1%	11%	-7%	?
CCCCCn1nc(C(=O)Nc2ccccc2F)c2ccccc2c1=O	nt	nt	nt	nt	0%
CC1CN=C(N(C(=O)Nc2ccccc2)c2ccc(S(=O)(=O)N3CCOCC3)cc2)S1 (stereo not drawn)	7.1µM*	3%	2%	-4%	11%
NS(=O)(=O)c1cccc(NC(=S)NCc2ccc3c(c2)OCO3)c1	50µM*	-1%	-8%	-20%	-24%
N#Cc1cccc(/C=C/C(=O)c2cccs2)c1	nt	nt	nt	nt	5%
NC(N)=N/N=C/C(Cl)=C/c1ccccc1	nt	nt	nt	nt	-1%
CCOC(=O)N1CCN(C(=S)NC(=O)c2cccc(OC)c2)CC1	nt	-5%	-21%	nt	?
NC(=O)c1ccc(C(=O)NC2CCCc3ccccc32)cc1 (stereo not drawn)	nt	nt	nt	nt	-39%
C/C(=N/NC(=O)CNc1ccc(C)cc1)c1ccc(Br)s1	35µM*	-3%	2%	0%	-17%
COc1ccc(C)cc1NC(=O)c1cnc(N2CCOCC2)c2ccccc12	nt	nt	nt	nt	3%
Cc1cccc(-n2c(SCc3cc(=O)n4ccsc4n3)nc3ccccc3c2=O)c1	-4%	-4%	21%	11%	?
CCc1c2c(nc3cccc(C(C)C)c13)-c1cccc(=O)n1C2	nt	nt	nt	-3%	nt
CCCCCCCCCCCCCCCCn1cc[n+](Cc2ccccc2)c1C	nt	-12%	85%	13µM*	nt
O=C(CSc1n[nH]c(-c2ccncc2)n1)c1cccc([N+](=O)[O-])c1	22µM*	0%	12%	?	-4%
CC(C)c1nc(N(C)CCO)c(C#N)c2c1CCCC2	nt	nt	nt	nt	12%
Cc1cccc(-c2nc(=S)c3c(n2Cc2ccco2)CCCC3)c1	?	-3%	5%	20µM*	-10%
O=C(c1cc2nc(-c3ccco3)cc(C(F)(F)F)n2n1)N1CCCCCC1	?	6%	-5%	56µM*	-15%
Clc1ccc2c(N/N=C/c3cccnc3)ccnc2c1	-8%	-2%	-7%	50µM*	17%
CCc1cc[n+](/C(C(=S)Nc2cccc(C)c2)=C(/[O-])c2ccc(C)c([N+](=O)[O-])c2)cc1	40µM*	0%	30%	-10%	?
Cc1cc(C)c2ccc(C)[n+]([O-])c2c1O	13µM*	?	1%	-18%	0%
Cc1ccc(NC(=O)CN2C(=O)S/C(=C\c3cccn3-c3cccc(C(=O)O)c3)C2=O)c(C)c1	?	-4%	-10%	50µM*	nt
NC(=S)NNc1cc(Cl)cc(Cl)c1	?	-5%	?	14µM*	?
SMILES	G9a inh	GRP78 ERSR act	VDR inhibitor	Sfp PPTase inh	ALOX12 inh
CC(=O)NCCNC(=O)Cc1nc(-c2ccccc2)oc1C	nt	nt	nt	nt	37%
COc1ccccc1NS(=O)(=O)c1ccc(NN=C2CCCCC2)c([N+](=O)[O-])c1	25µM*	-6%	-18%	-1%	4%
Cc1ccc(NC(=O)c2cccc(C(=O)Nc3ccc(C)cc3C(=O)O)c2)c(C(=O)O)c1	1%[2.33 µM]	-6%	-3%	23%	?
Cc1cc(OC(C)C(=O)N(Cc2ccco2)Cc2ccccc2F)cc(C)c1Cl (stereo not drawn)	28%[59 µM]	-4%	14%	nt	-21%
Cn1c(=O)c2c(ncn2CCC(=O)Nc2ccc(Br)cc2)n(C)c1=O	nt	nt	nt	nt	-20%
O=C(Nc1ccc(N2CCCC2)c(Cl)c1)c1cccs1	28µM*	0%	-12%	5%	6%
O=C(c1ccc(Cn2cc(Cl)cn2)cc1)N1CCN(c2ccccc2)CC1	?	-2%	10%	-3%	?
Clc1ccc(C2=NNC(=NCc3ccc4c(c3)OCO4)SC2)cc1	28µM*	-1%	?	-17%	?
Cn1c(=O)c(=O)n(C)c2cc(N3CCCC3)c(NS(=O)(=O)c3ccc(Cl)cc3)cc21	?	-2%	-22%	-10%	40µM*
COc1ccccc1NC(=O)N(Cc1ccco1)Cc1cc2cc(C)cc(C)c2[nH]c1=O	45µM*	-6%	4%	-21%	60%
Cc1ncsc1C(=O)NCc1ccncc1	nt	nt	nt	nt	-15%
O=C(NC1CCCc2ccccc21)c1ccccn1 (stereo not drawn)	-10%	-3%	11%	3%	-19%
Fc1ccc(COc2ccc(Br)cc2CNCc2ccncc2)cc1	50µM*	-5%	3%	-2%	?
COc1ccc(S(=O)(=O)NCC(c2ccco2)N2CCc3ccccc32)cc1 (stereo not drawn)	?	-4%	6%	nt	-17%
CCCOc1ccc(C(=O)CCN(C)C)cc1	nt	nt	nt	nt	-85%
COc1ccc(-c2cnc3[nH]cc(CC(=O)N4CCC(OC)CC4)c3c2)cc1	nt	nt	nt	nt	6%[176 µM]
c1ccc(Nc2nc(CSc3ncn[nH]3)cs2)cc1	22µM*	14%	-7%	-39%	-4%
